# Data from PubChem BioAssay.
# Calls of active or inactive are those of the source.
# What was measured:
# [1] = tested on: XIP peptide (Xip251-270) binding; assay: XIP fragment 251-270 binding compounds – biochemical, small-molecule microarray, fluorescence 635/667 nm, 0.1 µg/mL protein, primary screen (AID 1182); settings: fluorescent protein binding, 635 nm, higher = more signal, called active from +8 up or from −8 down
# XIP peptide (Xip251-270) = assay: compounds binding XIP fragment 251-270 – biochemical, small-molecule microarray, fluorescence 635/667 nm, 0.5 µg/mL protein, primary screen (AID 1183); settings: fluorescence 635 nm, higher = more signal
# [2] = blood-stage malaria parasite viability loss – strain 3D7, DAPI fluorescence, 100 nL, primary screen (AID 1184);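 note: parasites grown inside human red blood cells in medium with human serum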; settings: P. falciparum 3D7 growth, 3 d, higher = more signal
# [3] = molecular target: Homeobox protein Hox-A13 (Mus musculus) (UniProt Q62424); assay: disruptors of Hoxa13 oligonucleotide interaction – biochemical, fluorescence polarization, labeled oligonucleotide, primary screen (AID 1185); settings: Hoxa13:DNA binding, 15 min, higher = more signal, called active from +8 up or from −8 down
# Homeobox protein Hox-A13 (Mus musculus), sequence (Q62424 whole entry, looked up): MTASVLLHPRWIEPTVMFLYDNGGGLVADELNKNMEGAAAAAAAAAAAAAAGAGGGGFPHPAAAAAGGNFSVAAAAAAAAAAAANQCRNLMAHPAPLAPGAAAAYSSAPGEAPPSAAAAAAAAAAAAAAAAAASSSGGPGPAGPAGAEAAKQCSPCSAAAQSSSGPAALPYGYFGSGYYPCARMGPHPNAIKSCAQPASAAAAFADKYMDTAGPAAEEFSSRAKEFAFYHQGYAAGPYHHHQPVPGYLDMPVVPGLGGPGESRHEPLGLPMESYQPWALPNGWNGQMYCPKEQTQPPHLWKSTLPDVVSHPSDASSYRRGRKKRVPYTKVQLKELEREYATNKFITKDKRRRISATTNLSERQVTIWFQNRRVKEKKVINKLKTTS
SMILES,composite z-score [1],composite z-score (XIP peptide (Xip251-270)),z-score [2],z-score [3]
COC(=O)[C@H](C)NC(=O)CCC1CC(OC(=O)NCc2cccc3ccccc23)CC2(CCCC(COC(=O)NCCOc3ccccc3)O2)O1 (stereo partly specified),2.12 (inactive),0.345,-0.372,-6.3 (inactive)
CC(C)CON=C1C[C@@H](O)[C@@H](O)[C@@H]2[C@@H]3C(=O)N(Cc4ccccc4)C(=O)[C@@H]3CC[C@H]12,-0.0404 (inactive),0.106,-1.65,-2.34 (inactive)
O=C1C2=CC[C@H]3C(=O)N(Cc4ccccc4)C(=O)[C@H]3[C@H]2[C@H](O)[C@@H]2O[C@H]12,0.409 (inactive),-0.194,-0.116,-5.55 (inactive)
CCOC(=O)[C@H](Cc1ccccc1)NC(=O)CCC1CC(OC(=O)NCCc2ccc(F)cc2)CC2(CCCC(COC(=O)NCCOc3ccccc3)O2)O1 (stereo partly specified),-0.337 (inactive),0.401,-1.7,-2.88 (inactive)
CCOC(=O)[C@H](Cc1ccccc1)NC(=O)CCC1CC(OC(=O)NCc2ccc3c(c2)OCO3)CC2(CCCC(COC(=O)NCCc3ccc(Cl)cc3)O2)O1 (stereo partly specified),0.0608 (inactive),0.563,-1.78,-1.76 (inactive)
C[C@@H]1CC[C@H]2C(=O)OC(CN3C(=O)c4ccccc4C3=O)CN2[C@H]1c1ccc(Br)cc1 (stereo partly specified),-0.212 (inactive),0.338,0.49,-0.956 (inactive)
C[C@H]1CC[C@H]2C(=O)O[C@H](CO)CN2[C@@H]1c1ccc(Br)cc1,-0.0442 (inactive),-0.127,0.389,-3.98 (inactive)
CC(C)[C@@H](OCc1ccccc1)[C@H](C)C=NO[C@H](C)c1cn([C@@H]2COC[C@H]2O)nn1,-0.0971 (inactive),0.0742,1.61,-0.967 (inactive)
O=C1[C@H]2[C@H]3[C@H](O)[C@H](O)CC(=NOC[C@@H](O)COCc4ccco4)[C@@H]3CC[C@H]2C(=O)N1Cc1ccccc1,0.41 (inactive),0.64,-0.986,-2.98 (inactive)
O=C1C=C[C@@H](O)[C@@H]2[C@@H]3C(=O)N(Cc4ccccc4)C(=O)[C@@H]3CC[C@@H]12,0.771 (inactive),-0.0049,-0.0141,0.291 (inactive)
CC(CCN1CCc2nc(-c3ccccc3)c(-c3ccccc3)cc2C1)=NO[C@@H](C)c1cc(-c2c(C)cc(C)cc2C)no1,1.27 (inactive),0.416,-1.31,0.713 (inactive)
COC(OC)[C@@H](C)[C@H](OC)[C@@H](C)[C@H](OC)c1ccccc1,-0.17 (inactive),-0.0245,0.129,-0.402 (inactive)
C=CC[C@@H]1C=C[C@H](ON=C(C)CCN2CCCCc3nc(C)c(C)cc32)[C@@H](CO)O1,-0.167 (inactive),0.143,-0.784,-4.55 (inactive)
CC(C)=CCCC(C)=CCON=C1[C@H]2CCn3c(=O)n(-c4ccccc4)c(=O)n3[C@H]2[C@H](O)[C@@H]2O[C@H]12,0.246 (inactive),0.598,-2.23,-4.57 (inactive)
CCOC(=O)[C@H](Cc1ccccc1)NC(=O)CCC1CC(OC(=O)NCc2cccc3ccccc23)CC2(CCCC(COC(=O)NCCOc3ccccc3)O2)O1 (stereo partly specified),-0.0988 (inactive),0.512,-1.86,-2.04 (inactive)
C[C@H]1CC[C@H]2C(=O)OC(COc3ccc(C(C)(C)C)cc3)CN2[C@@H]1c1ccc(Br)cc1 (stereo partly specified),0.0819 (inactive),0.3,1.52,-3.32 (inactive)
CCOC(=O)CCN1C(=O)[C@H]2[C@H]3[C@H](O)[C@H](O)CC(=NO[C@@H]4O[C@H](CO)[C@@H](O)[C@H](O)[C@H]4O)[C@H]3CC[C@H]2C1=O,0.234 (inactive),0.405,0.209,-0.139 (inactive)
CCOC(=O)NN=C1C[C@@H](O)[C@@H](O)[C@@H]2[C@@H]3C(=O)N(C[C@@H]4CCCO4)C(=O)[C@@H]3CC[C@H]12,0.0272 (inactive),0.0356,0.379,0.0129 (inactive)
COc1ccc2c(c1)O[C@@H](c1cccc(C(F)(F)F)c1)[C@H](O)C2=O,0.245 (inactive),-0.233,0.142,0.16 (inactive)
CCOC(=O)[C@H](Cc1ccccc1)NC(=O)CCC1CC(OC(=O)NCc2cccc3ccccc23)CC2(CCCC(COC(=O)NCCc3ccccc3OC)O2)O1 (stereo partly specified),0.248 (inactive),0.374,-1.95,-0.95 (inactive)
CCOC(=O)[C@H](Cc1ccccc1)NC(=O)CCC1CC(OC(=O)NCc2ccc3c(c2)OCO3)CC2(CCCC(COC(=O)NCCOC)O2)O1 (stereo partly specified),0.247 (inactive),0.515,-2.09,-3.78 (inactive)
CC(C)(C)N1C(=O)[C@H]2[C@H]3[C@H](O)[C@H](O)CC(=NNC(=O)OCc4ccccc4)[C@@H]3CC[C@H]2C1=O,0.0863 (inactive),0.195,2.05,0.408 (inactive)

SMILES,composite z-score [1],composite z-score (XIP peptide (Xip251-270)),z-score [2],z-score [3]
C=CC[C@@H]1C=C[C@H](Oc2ccc(C)cc2)[C@@H](COC(=O)NCc2cccc3ccccc23)O1,-0.405 (inactive),0.427,-0.517,-0.901 (inactive)
CCOC(=O)NN=C1C[C@@H](O)[C@@H](O)[C@@H]2[C@@H]3C(=O)N(CC)C(=O)[C@@H]3CC[C@H]12,0.124 (inactive),-0.379,0.613,0.368 (inactive)
CC(C)=NO[C@@H](C)c1cn([C@H](CO)Cc2ccccc2)nn1,-0.407 (inactive),0.241,0.412,1.06 (inactive)
CC(=O)OC[C@H]1O[C@H](CC=NO[C@H](C)c2cn([C@@H]3COC[C@H]3O)nn2)C=C[C@@H]1OC(C)=O,-0.205 (inactive),0.644,-0.0896,0.928 (inactive)
C#CCCCON=C1[C@H]2CCn3c(=O)n([C@@H](CC)c4ccccc4)c(=O)n3[C@H]2[C@H](O)[C@@H]2O[C@H]12,0.967 (inactive),-0.226,-0.9,-3.68 (inactive)
CCOC(=O)[C@H](CC(C)C)NC(=O)CCC1CC(OC(=O)NCCc2ccc(F)cc2)CC2(CCCC(COC(=O)NCCCN3CCCC3=O)O2)O1 (stereo partly specified),0.173 (inactive),0.74,-1.82,-6.3 (inactive)
CC(CCN1CCCCc2nc(C)c(C)cc21)=NOC[C@@H](O)[C@H]1O[C@@H]2OC(C)(C)O[C@@H]2[C@H]1O,-0.398 (inactive),0.698,0.027,-1.75 (inactive)
CC=CC1=C(CO)[C@H](O)[C@H]2O[C@H]2[C@@H]1O,0.353 (inactive),0.374,0.0425,-0.101 (inactive)
CON=C1c2cc(OC)ccc2O[C@H](c2cccc(OC)c2)[C@H]1O,0.906 (inactive),0.464,0.924,-0.365 (inactive)
CCN1C(=O)[C@H]2[C@H]3[C@H](O)[C@H](O)CC(=NOCC[C@@H]4C=C[C@H](OC(C)=O)[C@@H](COC(C)=O)O4)[C@@H]3CC[C@H]2C1=O,0.607 (inactive),0.529,0.145,-1.8 (inactive)
CC(=O)OC[C@H]1O[C@H](C#CCC2CCCCC2)C=C[C@@H]1OC(C)=O,0.525 (inactive),0.392,0.951,-5.27 (inactive)
COc1ccc(O[C@H]2C=C[C@@H](c3ccccc3)O[C@@H]2COC(=O)NCc2cccc3ccccc23)cc1,-0.318 (inactive),0.143,-0.806,1.25 (inactive)
O=C1[C@H]2[C@H]3[C@H](O)[C@H](O)CC(=NOC[C@@H](O)COCc4ccco4)[C@@H]3CC[C@H]2C(=O)N1C1CCCCC1,0.288 (inactive),0.306,1.7,-4.42 (inactive)
CC(C)=CCCC(C)=CCON=C1C[C@@H](O)[C@@H](O)[C@@H]2[C@@H]3C(=O)N(C4CCCCC4)C(=O)[C@@H]3CC[C@H]12,1.45 (inactive),0.722,0.273,-0.469 (inactive)
CCN1C(=O)[C@H]2[C@H]3[C@H](O)[C@H](O)CC(=NO[C@H](C)c4cn([C@@H]5COC[C@H]5O)nn4)[C@@H]3CC[C@H]2C1=O,0.0118 (inactive),-0.629,0.202,-0.803 (inactive)
CCOC(=O)CCN1C(=O)[C@H]2[C@H]3[C@H](O)[C@H](O)CC(=NOCC(C)C)[C@@H]3CC[C@H]2C1=O,-0.0503 (inactive),0.203,-0.379,-3.95 (inactive)
O=C1C2=CC[C@H]3C(=O)N(C4CCCCC4)C(=O)[C@H]3[C@H]2[C@H](O)[C@@H]2O[C@H]12,0.381 (inactive),-0.274,-1.98,-5.22 (inactive)
CCc1cc2c(nc1CC)CCN(CCC(C)=NOC(C)CN1CCCCc3nc(C)c(C)cc31)C2 (stereo unspecified),0.531 (inactive),0.61,-1.86,-7.64 (inactive)
O=C1[C@H]2[C@H]3[C@H](O)[C@H](O)CC(=NOC[C@@H](O)COCc4ccco4)[C@@H]3CC[C@H]2C(=O)N1c1cccc(Oc2ccccc2)c1,0.2 (inactive),-0.344,0.48,-5.57 (inactive)
CCOC(=O)[C@H](CC(C)C)NC(=O)CCC1CC(OC(=O)NCc2ccc3c(c2)OCO3)CC2(CCCC(COC(=O)NCCOC)O2)O1 (stereo partly specified),0.685 (inactive),0.0552,-1.99,-5.34 (inactive)
CC(=O)OC[C@H]1O[C@H](CC=NOC[C@@H](O)[C@H]2O[C@@H]3OC(C)(C)O[C@@H]3[C@H]2O)C=C[C@@H]1OC(C)=O,0.232 (inactive),0.732,0.158,-0.147 (inactive)
CCOC(=O)[C@H](CC(C)C)NC(=O)CCC1CC(OC(=O)NCc2ccc3c(c2)OCO3)CC2(CCCC(COC(=O)NCCc3ccc(Cl)cc3)O2)O1 (stereo partly specified),-0.0891 (inactive),0.137,-1.66,-6.16 (inactive)
